{"source": "PubChem BioAssay AID504697", "about": "(The Scripps Research Institute Molecular Screening Center, 2011)", "note": "The source made the active and inactive calls.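 Rule for the calls: active = EC50 at or below 10 µM; inactive = EC50 above 10 µM.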", "data": [{"test": "fluorescence interference artefacts, compound only, dose response, artefact control for cardiac thin filament activator project, biochemical, no RTF in test wells (AID 504697);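 note: emission near 535 nm under roughly 485 nm excitation as for IANBD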", "conditions": "compound-only fluorescence in RTF assay buffer with Ca2+ (no RTF in test wells), artifact counterscreen", "values": [{"smiles": "CNC(=S)N1N=C(c2ccc(Br)cc2)CC1c1ccc(N(C)C)cc1", "note": "(stereo unspecified)", "EC50": "51.4 µM (inactive)"}, {"smiles": "Cc1ccc(N2C(=O)C3C(C(=O)c4ccccc4)=NN(c4ccccc4)C3C2=O)cc1", "note": "(stereo unspecified)", "EC50": "33.8 µM (inactive)"}, {"smiles": "CC(=O)Nc1ccc2cc3ccc(NC(C)=O)cc3nc2c1", "EC50": "> 71.5 µM (inactive)"}, {"smiles": "COc1ccc(NC(=O)/C(C#N)=C\\c2ccc(N3CCOCC3)o2)cc1", "EC50": "3.63 µM (active)"}, {"smiles": "CC(C)Sc1nc2ccc(Br)cc2[nH]1", "EC50": "> 71.4 µM (inactive)"}, {"smiles": "COCCn1c(=O)c2ccccc2c2ccccc2c1=O", "EC50": "> 71.5 µM (inactive)"}]}]}
